Screening results (PubChem)
Pol kappa inh-1: qHTS for Inhibitors of Polymerase Kappa; purified Pol kappa, fluorescent DNA synthesis assay, 10 min; Potency, µM (series often up to 107 µM), for inactives: top-dose activity, negative = inhibition, most hits filed as inhibitors; hit rate 0.53% among 400,000; AID 588579, 2011; also: potency is read from the fitted curve at half-maximal effect; % is scaled to controls: 0 for no effect and ±100 for the full control effect
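Kinetic fluorescence readout at 0 and 10 min followed reaction start with substrate at 50 nM final. Beforehand, enzyme (10 nM Pol kappa) stood 15 min with compound at room temperature; buffer-only wells were negative controls.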
GCN5L2 inh: qHTS Assay for Inhibitors of GCN5L2. Potency, µM (top dose mostly 58.9 µM), for inactives: at the highest dose activity change, negative = inhibition, hits mostly inhibitors. AID 504327, 2011. GCN5L2 HAT assay, ThioGlo1 CoA-SH fluorescence. hit rate 0.21% among 390,000; also: potency is read from the fitted curve at half-maximal effect; % is scaled to controls: 0 for no effect and ±100 for the full control effect
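GCN5L2 (20nM final) in 50mM HEPES, 0.1mM EDTA pH 7.5, 0.01% Tween-20 was preincubated 15 min at room temperature with compound, then given ThioGlo1 (50uM), H3(1-25) peptide (75uM) and acetyl-CoA (70uM); CoA-thiol fluorescence (Ex340/Em540) was read at 0 and 20 min.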
Pol eta inh-1: qHTS for Inhibitors of Polymerase Eta; Potency, µM (highest dose often 114 µM), without a hit: top-dose activity change, negative = inhibition, hits mostly inhibitors; recombinant Pol eta, fluorescent DNA replication assay; hit rate 1.2% among 390,000; AID 588591, 2011; DNA polymerase eta (Homo sapiens), Q9Y253; also: potency is read from the fitted curve at half-maximal effect; % is scaled to controls: 0 for no effect and ±100 for the full control effect
Target sequence (Q9Y253 whole entry, looked up): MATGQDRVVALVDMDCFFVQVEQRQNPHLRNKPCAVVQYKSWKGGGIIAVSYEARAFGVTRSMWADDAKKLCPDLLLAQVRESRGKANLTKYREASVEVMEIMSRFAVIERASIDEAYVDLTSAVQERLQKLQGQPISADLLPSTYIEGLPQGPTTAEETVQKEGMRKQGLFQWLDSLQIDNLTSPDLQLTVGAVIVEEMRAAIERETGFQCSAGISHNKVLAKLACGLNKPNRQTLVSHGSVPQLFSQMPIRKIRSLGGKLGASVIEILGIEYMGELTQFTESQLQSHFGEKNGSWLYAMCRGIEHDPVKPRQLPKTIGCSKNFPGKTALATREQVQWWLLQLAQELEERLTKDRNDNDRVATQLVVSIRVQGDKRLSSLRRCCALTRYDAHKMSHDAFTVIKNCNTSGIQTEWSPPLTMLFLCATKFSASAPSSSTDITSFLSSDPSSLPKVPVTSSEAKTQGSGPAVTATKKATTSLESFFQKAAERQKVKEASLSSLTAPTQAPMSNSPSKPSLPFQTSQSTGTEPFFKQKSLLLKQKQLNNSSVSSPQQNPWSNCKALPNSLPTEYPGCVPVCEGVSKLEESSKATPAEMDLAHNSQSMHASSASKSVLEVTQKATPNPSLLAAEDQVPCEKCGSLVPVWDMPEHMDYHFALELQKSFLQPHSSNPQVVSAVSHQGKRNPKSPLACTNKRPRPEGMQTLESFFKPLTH
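Pol eta at 10 nM preincubated with compounds 15 min at room temperature; reaction started with fluorescent substrate (50 nM final) and read kinetically at 0 and 10 min.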
Pol iota inh: qHTS for Inhibitors of Polymerase Iota; DNA polymerase iota (Homo sapiens), Q9UNA4; Potency, µM (doses to about 115 µM), without a hit: at the highest dose activity, negative = inhibition, actives largely listed as inhibitors; hit rate 1% among 390,000; Pol iota fluorescent replication assay, 10 min; also: potency is read from the fitted curve at half-maximal effect
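Fluorescent replication assay read twice, at 0 min and 10 min after adding 50 nM (final) substrate. Enzyme (10 nM) and compounds were first incubated 15 min at room temperature; enzyme-free buffer wells were negative controls.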
GLS inh: qHTS for Inhibitors of Glutaminase (GLS); Glutaminase kidney isoform, mitochondrial (Homo sapiens), O94925; GLS enzymatic activity, qHTS titration; Potency, µM (doses to about 45.5 µM), inactives show at the highest dose activity change, negative = inhibition, most hits filed as inhibitors; hit rate 0.21% among 410,000; AID 624170, 2012; also: potency is read from the fitted curve at half-maximal effect; % is scaled to controls: 0 for no effect and ±100 for the full control effect
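Read-out is an Amplex red fluorescence increase coupled through glutamate oxidase and HRP, measured before and after 30 min room-temperature incubation. hKGA is in 45 mM KH2PO4 (pH 8.2) with 0.02% Tween-20; glutamine added as 1mM solution.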
POLB inh: qHTS Assay for Inhibitors of DNA Polymerase Beta. hit rate 1.3% among 340,000. Pol beta primer extension/strand displacement, fluorescence kinetic. Potency, µM (doses to about 114 µM), for inactives: top-dose activity change, negative = inhibition, hits mostly inhibitors; also: potency is read from the fitted curve at half-maximal effect; % is scaled to controls: 0 for no effect and ±100 for the full control effect
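Reaction started by 50 nM substrate onto compound-treated Pol beta (10 nM, 15 min preincubation, room temperature); plates read at 0 min and 10 min. Normalized concentration-effect data fitted by four-parameter Hill equation.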
GALK inh confirm: Confirmation Assay for Inhibitors of Human Galactokinase (GALK); Potency, µM (series often up to 115 µM), for inactives: at the top dose activity, negative = inhibition, actives largely listed as inhibitors; purified GALK, Kinase-Glo ATP depletion luminescence; hit rate 70% among 150; shares compounds with Pol eta inh-1
Redox cycling: Confirmatory Assay for Inhibitors of Human Galactokinase (GALK): Phenol-HRP redox assay counterscreen. Phenol red-HRP H2O2 redox cycling, absorbance 600 nm. shares compounds with Pol eta inh-1. hit rate 40% among 150. Potency, µM (titrated, usually from 115 µM), for the others: at the highest dose activity change, negative = H2O2 signal, most hits filed as inhibitors. AID 2035, 2009
HEK293 viability: Secondary Assay for Inhibitors of Human Galactokinase (GALK): HEK-293 Cell Viability Assay | Potency, µM (highest dose often 46.1 µM), inactives show at the highest dose activity change, negative = cytotoxicity, usual class: inhibitors | HEK-293 viability, ATP luminescence (CellTiter-Glo), 24/48 h | shares compounds with Pol eta inh-1 | AID 2547, 2010 | hit rate 10% among 170; also: potency is read from the fitted curve at half-maximal effect; % is scaled to controls: 0 for no effect and ±100 for the full control effect
Pol kappa inh-2: qHTS for Inhibitors of Polymerase Kappa: Confirmatory Assay for Cherry-picked Compounds; hit rate 76% among 920; Potency, µM, most hits filed as inhibitors; purified Pol-kappa, fluorescent strand-displacement substrate; shares compounds with Pol eta inh-1; also: potency is read from the fitted curve at half-maximal effect
Pol eta inh-2: qHTS for Inhibitors of Polymerase Eta: Confirmatory Assay for Cherry-picked Compounds. shares compounds with Pol eta inh-1. Pol eta primer extension, TAMRA/BHQ fluorescence, 10 min. Potency, µM, usual class: inhibitors. hit rate 64% among 2,600. AID 720502, 2013; also: potency is read from the fitted curve at half-maximal effect
Starred values were filed as active, the others as inactive; ? = inconclusive; nt = no result given; [ ] = another dose, or the depositor's remark. Hits are enriched below; roughly 2.4% of the tested compounds scored in any of these assays. Calls follow the shape of the dose curve; as a rule, active = well fitted curve in the direction sought with a large enough effect; inconclusive = small, poorly fitted or top-dose-only effect, or another doubt; inactive = no such curve, though single readings can be large; an effect the other way counts as inactive or inconclusive.

SMILES | Pol kappa inh-1 | GCN5L2 inh | Pol eta inh-1 | Pol iota inh | GLS inh | POLB inh | Pol eta inh-2 | others
CCOC1=C/C(=C/c2c(N)n3oc(C)cc3nc2=O)C=CC1=O | nt | -6% | nt | nt | nt | 13% | nt
CCOc1cc(/C=C2\CCCC(C(=O)C(F)(F)F)=C2O)ccc1O | 0% | -5% | ? | 8% | 16% | 50µM* | nt | Pol kappa inh-2=75*
COc1cc(/C=C2\CCCc3c2nc2ccccc2c3C(=O)O)cc([N+](=O)[O-])c1O | 79µM* | -12% | 20µM* | 13µM* | 2% | 14µM* | 48*
O=C(CSc1nc2ccsc2c(=O)n1NC(=O)c1ccccc1)NCc1ccco1 | 79µM* | -22% | 45µM* | 50µM* | 5% | ? | ?
Cc1ccc(NC(=O)N/C=C/c2ccco2)cc1C | 79µM* | 9% | 28µM* | 40µM* | 2% | 25µM* | ?
CC(CSC(=O)c1ccccc1)C(=O)N1CC(Sc2ccccc2)CC1C(=O)O (stereo not given) | nt | nt | nt | nt | 3% | nt | nt
O=C(COc1cc2oc(=O)cc(-c3ccccc3)c2cc1Cl)NC(Cc1c[nH]c2ccc(O)cc12)C(=O)O (stereo not given) | -5% | -22% | 50µM* | ? | 4% | ? | ?
Cc1c(Cl)cccc1NS(=O)(=O)c1ccc2[nH]cc(C(=O)NC3CCCC3)c(=O)c2c1 | ? | -10% | 25µM* | 79µM* | -18% | ? | 95* | Pol kappa inh-2=24*
COc1cc(/C=N/NC(=O)c2cc(-c3c(C)nn(-c4ccccc4)c3C)n[nH]2)ccc1O | ? | -8% | 20µM* | 3.2µM* | 32% | ? | 54*
COc1ccc(-c2nc3ccc(NC(C)=O)cc3c(=O)n2Cc2ccccc2)cc1COc1ccc(NC(C)=O)cc1 | -19% | nt | nt | -11% | nt | nt | nt
O=C(N/N=C/C1=C(N2CCOCC2)C(=C\c2ccccc2)/CC1)Nc1ccccc1 | 1% | -1% | -16% | -1% | -3% | 9% | nt
COc1ccc(CCn2c(-c3ccccc3)nc3c(c(=O)c4ccccc4n3C)c2=O)cc1 | nt | 1% | nt | nt | nt | 0% | nt
CCOC(=O)c1[nH]c(C)c(CCC(=O)NCc2ccc(OCC)cc2)c1C | -2%[60.1 µM] | -2% | -16% | -15% | -13% | 0% | nt
